Data taken from PubChem BioAssay AID623911 (Vanderbilt High Throughput Screening Facility, 2012).
About 770 (37%) of roughly 2,100 compounds were called active.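 The calls were made as follows: active = by-eye trace score of 1 for enhancers or -1 for inhibitors, so actives lie on both sides (some results past the limit were not filed as active); inactive = score 0, or 3 fluorescent, or 4 baseline rise.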 Some of the results follow.

Target: G protein-activated inward rectifier potassium channel 2 (Homo sapiens) + G protein-activated inward rectifier potassium channel 1 (Homo sapiens) (UniProt P48051+P48549)
Assay: GIRK1/2 thallium flux modulators, retest, confirmation, cell-based, HEK293 rmGlu8/hGIRK1/2, FluoZin-2 (AID 623911)
Conditions: HEK293 rmGlu8/hGIRK1/2, thallium flux FluoZin-2; actives lie on both sides; glutamate co-added at its EC20 level

Sequence of G protein-activated inward rectifier potassium channel 2 (Homo sapiens) + G protein-activated inward rectifier potassium channel 1 (Homo sapiens) (P48051 whole entry, looked up): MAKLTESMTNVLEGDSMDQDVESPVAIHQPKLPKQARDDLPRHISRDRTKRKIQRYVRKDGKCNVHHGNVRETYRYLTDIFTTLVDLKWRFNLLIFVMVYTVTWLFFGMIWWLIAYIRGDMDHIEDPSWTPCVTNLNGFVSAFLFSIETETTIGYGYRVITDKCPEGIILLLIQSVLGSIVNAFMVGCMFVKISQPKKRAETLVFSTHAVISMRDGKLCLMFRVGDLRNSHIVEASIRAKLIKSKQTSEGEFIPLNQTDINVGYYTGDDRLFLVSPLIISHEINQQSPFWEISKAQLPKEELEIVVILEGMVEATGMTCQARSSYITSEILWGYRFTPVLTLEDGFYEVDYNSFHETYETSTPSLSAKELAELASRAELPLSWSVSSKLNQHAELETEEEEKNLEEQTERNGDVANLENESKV
Sequence of G protein-activated inward rectifier potassium channel 2 (Homo sapiens) + G protein-activated inward rectifier potassium channel 1 (Homo sapiens) (P48549 whole entry, looked up): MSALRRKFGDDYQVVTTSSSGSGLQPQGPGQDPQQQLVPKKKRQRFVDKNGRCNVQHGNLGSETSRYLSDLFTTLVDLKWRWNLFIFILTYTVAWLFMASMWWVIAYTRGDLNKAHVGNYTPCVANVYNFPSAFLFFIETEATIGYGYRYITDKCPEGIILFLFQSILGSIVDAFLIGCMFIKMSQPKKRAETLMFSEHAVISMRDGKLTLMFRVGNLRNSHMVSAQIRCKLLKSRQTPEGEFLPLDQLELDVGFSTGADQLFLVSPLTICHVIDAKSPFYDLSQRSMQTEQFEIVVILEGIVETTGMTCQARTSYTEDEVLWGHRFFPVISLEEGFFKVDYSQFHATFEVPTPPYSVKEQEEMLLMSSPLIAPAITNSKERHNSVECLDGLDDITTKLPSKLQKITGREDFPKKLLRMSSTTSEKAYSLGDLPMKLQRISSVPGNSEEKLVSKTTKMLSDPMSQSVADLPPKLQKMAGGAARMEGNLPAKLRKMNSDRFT

| Structure (SMILES) | manual score |
| --- | --- |
| CCCN1CCC(NC(=O)Nc2ccc(F)cc2F)CC1 | 0 (inactive) |
| COC(=O)C1=C(C)NC(=O)/C1=C\c1ccco1 | 0 (inactive) |
| CC1CCc2c(sc(NC(=O)C(=O)NCc3ccco3)c2C#N)C1 (centres undefined) | 0 (inactive) |
| Cc1[nH]n(-c2cccc3ccccc23)c(=O)c1/C=N/c1sc2c(c1C#N)CCC2 | 1 (active) |
| CCOC(=O)Cn1c(=O)oc2cc(S(=O)(=O)Nc3ccc(N(CC)CC)cc3C)ccc21 | 0 (inactive) |
| O=c1sc(N2CCN(c3ccccc3F)CC2)nc2ccsc12 | 0 (inactive) |
| O=C(CC(=O)Nc1ccccn1)Nc1ccccn1 | 0 (inactive) |
| CC(C)(C)NC(=O)C(=O)NNC(=O)COc1ccc(Br)cc1 | 1 (active) |
| Cc1cc(N2CCN(c3ccccc3)CC2)nc(NCc2ccccc2)n1 | 0 (inactive) |
| CCC1Oc2ccc(C)cc2N(CC(=O)N(Cc2ccc(C)o2)C2CCCC2)C1=O (centres undefined) | -1 (active) |
| CCOc1ccccc1C(=O)N1c2ccccc2Sc2ccccc21 | -1 (active) |
| Cc1cccc(OCC(=O)NC(=S)Nc2ccccc2N2CCOCC2)c1 | 0 (inactive) |
| CN(CC(=O)Nn1cnnc1)S(=O)(=O)c1ccc(Br)cc1 | 0 (inactive) |
| CC1=C(C)C(c2ccccc2)NC(=S)N1 (centres undefined) | 0 (inactive) |
| CCc1ccc(/C=c2\s/c(=C\C(=O)C(C)(C)C)[nH]c2=O)cc1 | 0 (inactive) |
| CCCCNC(=S)NC(=O)c1ccccc1Br | 0.5 (inactive) |
| CCc1cccc(NC(=O)NC2CCCCC2)c1 | 0.5 (inactive) |
| COc1cc(NC(=O)Cn2nnc(-c3ccccc3N)n2)cc(OC)c1 | 1 (active) |
| CSc1ccccc1C(=O)Nc1cccc(C(C)=O)c1 | 0 (inactive) |
| Cc1ccc(C(=O)NC(=S)Nc2ccccc2C(F)(F)F)cc1 | 1 (active) |
| COc1c2occc2c(OC)c2c(=O)cc(C(F)(F)F)oc12 | 0 (inactive) |
| O=C1CC(N2CCN(c3nc4ccccc4s3)CC2)C(=O)N1c1ccc(F)cc1 (centres undefined) | 0 (inactive) |

| Structure (SMILES) | manual score |
| --- | --- |
| O=C(N/C(=N\O)c1ccccc1)Nc1ccc(Cl)cc1 | 0 (inactive) |
| COc1ccc(/C=C2\SC(=O)NC2=S)cc1OC | 1 (active) |
| Cc1ccc(-c2cc(-c3ccccc3)[nH]c(=S)c2C#N)cc1 | 1 (active) |
| N#CC1=C(N)Oc2n[nH]c(-c3cccs3)c2C1c1ccoc1 (centres undefined) | 0 (inactive) |
| COC(=O)c1ccc2c(=O)n(C3CCCCC3)c(SCC#N)nc2c1 | 0 (inactive) |
| CC1CCCCN1Cc1nc2c(c(=O)n(C)c(=O)n2C)n1CCc1ccccc1 (centres undefined) | -1 (active) |
| CCN(C(=O)c1cc(Cl)ccc1OC)C1CCCCC1 | -0.5 (inactive) |
| CCN1CCN(c2ccc(NC(=O)CCc3c(C)nc4c(-c5ccccc5)c(C)nn4c3C)cc2)CC1 | 0 (inactive) |
| COc1ccc(-c2c(S(=O)(=O)c3ccccc3)cnn2-c2ccccc2)cc1 | -1 (active) |
| O=C(NC(=S)Nc1cc([N+](=O)[O-])ccc1Cl)c1ccccc1 | 0 (inactive) |
| Cc1ccccc1N=Nc1c(C)[nH]n(C(N)=S)c1=O | 1 (active) |
| Cc1[nH]n(-c2ccccc2)c(=O)c1/C=N/c1ccccn1 | 0 (inactive) |
| O=C(NC(=S)N1CCN(c2ccc(C(F)(F)F)cc2[N+](=O)[O-])CC1)c1cccs1 | 1 (active) |
| O=c1[nH]c(NCCO)nc2c1C1(CCCCC1)Cc1ccccc1-2 | 0 (inactive) |
| CCCC(=O)n1nc(-c2ccccc2)nc1N | 0 (inactive) |
| Cc1ccc([N+](=O)[O-])cc1NC(=S)NC(=O)c1ccco1 | 1 (active) |
| CC(Nc1nc(N2CCCCC2)nc2ccccc12)c1ccccc1 (centres undefined) | -1 (active) |
| CCc1ccc(CNCCNCC(C)O)cc1 (centres undefined) | 1 (active) |
| S=c1[nH]nc(COc2ccccc2)n1C1CCCCC1 | 0 (inactive) |
| CCC(CC)c1nnc(NC(=O)C2COc3ccccc3O2)s1 (centres undefined) | 0 (inactive) |
| C/C(CC(=O)NC(C)C)=N\NC(=O)COc1cc(C)c(Br)cc1Br | 1 (active) |
| CCC(/C=N/NC(=O)C1COc2ccccc2O1)CC (centres undefined) | 1 (active) |

| Structure (SMILES) | manual score |
| --- | --- |
| CC(C)Cn1cnc2c(c(-c3ccccc3)c(-c3ccccc3)n2Cc2ccco2)c1=N | -1 (active) |
| CC(C)CNC(=S)Nc1ccc(Oc2ccccc2)cc1 | 1 (active) |
| CC(NC(=O)c1ccccc1NC(=O)CSc1nnnn1C)c1ccccc1 (centres undefined) | 0 (inactive) |
| O=C(Nc1nnc(-c2cccs2)o1)c1cccc(C(F)(F)F)c1 | 1 (active) |
| C/C(=N\NC(=O)c1ccc(Cl)cc1)c1ccc(Br)s1 | 0.5 (inactive) |
| c1ccc(Cc2nnc(-c3ccccc3)o2)cc1 | 0 (inactive) |
| COC(=O)COn1c(SC(C)C)nc2ccccc2c1=O | 0 (inactive) |
| Clc1ccc2c(c1)-c1nnc(Br)n1-c1ccccc1S2 | -1 (active) |
| COc1ccc(-n2nnnc2SCC(=O)N2CCOCC2)cc1 | -0.5 (inactive) |
| O=C(NC(=S)N(CCc1ccccc1)CCc1ccccc1)c1ccco1 | 1 (active) |
| O=C(NC(=S)Nc1ccccc1N1CCCCC1)c1ccco1 | 0 (inactive) |
| O=C(Nn1c(C2CCCCC2)nc2ccccc2c1=O)c1ccc([N+](=O)[O-])cc1Cl | 0 (inactive) |
| Cc1ccc(C)c(NC(=S)N=Nc2c(O)n(C)c3ccc(S(=O)(=O)N4CCOCC4)cc23)c1 | 0 (inactive) |
| CCC1(C)CC(c2csc(N)n2)CCO1 (centres undefined) | 0 (inactive) |
| Cc1cc(C)cc(NC(=O)Cn2cc3c(n2)CCCCC3)c1 | 1 (active) |
| S=C(Nc1ccc(Oc2ccccc2)cc1)NC1CCCC1 | 1 (active) |
| S=c1[nH]ccn1-c1cccc(Cl)c1 | 0 (inactive) |
| Cc1cc2nc(CCN(C(=S)NCC(C)C)C3CCCC3)[nH]c2cc1C | 0 (inactive) |
| CCOC(=O)C1CCCN(C(=O)c2cc(-c3ccccc3)on2)C1 (centres undefined) | 0 (inactive) |
| CC1CCCC(NC(=S)NC(=O)c2cncc(Br)c2)C1C (centres undefined) | 1 (active) |
